PAFAH2 inh: PAFAH2 (human) inhibition; Q99487; recombinant PAFAH2, FP-rhodamine activity probe, fluorescence polarization; inhibition, % at 3.39 µM; 0.99% of 340,000 active; AID 492956;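 active = inhibition above the mean over all tested compounds plus 3 SD, cut at about 30% in these data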;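 also: inhibitors block probe labeling of enzyme so polarization drops; 0% = enzyme with DMSO and 100% = wells lacking PAFAH2 protein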
pPAFAH inh: inhibitors of human plasma PAF acetylhydrolase (pPAFAH) | recombinant pPAFAH, FP-rhodamine probe fluorescence polarization | inhibition, % at 3.39 µM | 1.5% of 330,000 active | AID 463082;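 active = inhibition above the mean inhibition across the screen plus 3 SD, cut at about 25% in these data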;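 also: inhibitors block binding of the rhodamine activity-based probe so polarization drops; 0% = enzyme with DMSO and 100% = wells lacking pPAFAH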
Target sequence (Q13093 whole entry, looked up): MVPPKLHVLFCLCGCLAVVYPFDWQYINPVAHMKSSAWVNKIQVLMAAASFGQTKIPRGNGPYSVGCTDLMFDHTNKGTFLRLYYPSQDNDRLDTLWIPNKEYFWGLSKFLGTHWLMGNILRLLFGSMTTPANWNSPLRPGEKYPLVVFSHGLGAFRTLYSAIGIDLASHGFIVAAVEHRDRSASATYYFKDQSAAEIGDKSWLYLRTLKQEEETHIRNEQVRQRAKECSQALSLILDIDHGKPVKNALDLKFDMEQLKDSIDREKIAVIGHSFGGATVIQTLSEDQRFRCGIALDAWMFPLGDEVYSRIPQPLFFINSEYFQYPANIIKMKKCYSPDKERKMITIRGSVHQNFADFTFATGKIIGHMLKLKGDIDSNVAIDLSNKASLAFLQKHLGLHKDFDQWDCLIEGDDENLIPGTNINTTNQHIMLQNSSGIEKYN
PAFAH1B3 FP inh: blocks human PAF acetylhydrolase 1B catalytic subunit 3. 0.28% of 340,000 active. Q15102. inhibition, % at 3.39 µM. AID 492972. recombinant PAFAH1B3, FP-rhodamine probe, fluorescence polarization;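 active = inhibition above the screen-wide average of all tested compounds plus 3 SD, cut at about 25% in these data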;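 also: 0% = enzyme with DMSO only and 100% = wells lacking PAFAH1B3 protein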
PAFAH1B2 inh: blocks human PAF acetylhydrolase 1b catalytic subunit 2. 1.2% of 340,000 active. inhibition, % at 3.39 µM. recombinant PAFAH1B2, FP-rhodamine activity probe, fluorescence polarization;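 active = inhibition above the mean of all tested compounds plus 3 SD, cut at about 24% in these data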;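 also: 0% = enzyme with DMSO and 100% = wells lacking PAFAH1B2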
DAGLB inh: diacylglycerol lipase beta (human) inhibition; inhibition, % at 5.17 µM; 0.059% of 340,000 active; Q8NCG7; HEK293T DAGLB membrane lysate, EnzChek fluorogenic substrate; in the data active = inhibition above about 34%;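 also: 0% = enzyme with vehicle and 100% = wells lacking enzyme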
HTRA1 inhibitor: inhibitors of human serine peptidase HTRA1. Q92743. recombinant HTRA1, FP-rhodamine activity-based probe, fluorescence polarization. inhibition, % at 5.96 µM. 0.5% of 340,000 active; in the data active = inhibition above about 36%;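 also: 0% = enzyme with DMSO and 100% = wells lacking enzyme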
pPAFAH confirm: pPAFAH (human) inhibition, confirmed; recombinant pPAFAH, FP-Rh probe fluorescence polarization; 72% of 2,300 active; inhibition, % at 3.39 µM; shares compounds with pPAFAH inh; AID 463230;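 active = mean inhibition of the triplicate above the hit cutoff set for the earlier primary screen, cut at about 25% in these data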;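 also: 0% = enzyme with DMSO and 100% = wells lacking pPAFAH enzyme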
Starred values were filed as active, the others as inactive; . = no result shown. A selection: hits, their analogues and other compounds. The true share with any hit is near 2.8%.

SMILES	PAFAH2 inh	pPAFAH inh	PAFAH1B3 FP inh	PAFAH1B2 inh	DAGLB inh	HTRA1 inhibitor	pPAFAH confirm
COc1cccc(OC)c1-c1nn2c(-c3cc(-c4ccccc4)n[nH]3)nnc2s1	42*	37*	-2	0	2	-39	46*
O=C(O)c1cc(-c2ccc(/C=C3\NC(=O)N(c4ccc(Cl)cc4)C3=O)o2)ccc1Cl	22	37*	11	7	3	6	23
Cc1ccc2c(C)c(C(=O)N(C)Cc3nccn3C)oc2c1C	-3	3	2	-3	0	1	.
CCOC(=O)c1ccc(NS(=O)(=O)c2cc3c4c(c2)CCN4C(=O)CC3)cc1	7	8	8	-1	5	2	.
O=C(O)/C=C1\NC(=O)c2ccccc21	1	3	6	3	-2	-1	.
CCCCOc1ccc(-c2cc(C(=O)NNC(=S)NCC)c3ccccc3n2)cc1	0	42*	12	1	0	-3	51*
COc1ccc(-n2nc3c(N4CCC(C(=O)N5CCCCCC5)CC4)nnc(C)c3c2C)cc1	-9	3	-6	0	-1	0	.
O=C(NNC(=O)c1ccc2ccccc2c1O)Nc1ccc(F)cc1	-6	18	19	5	4	4	.
O=C1c2ccc(-c3ccc(F)cc3OCc3ccccc3)cc2S(=O)(=O)c2cccc(C(=O)N3CCN(c4ncc(Br)cn4)CC3)c21	-6	43*	-8	-4	-6	-11	32*
CC(=O)N1CCN(c2ccc(NCc3ccc(-c4cccc(Cl)c4)o3)cc2)CC1	7	41*	8	0	9	26	46*
COc1ccc(-c2csc(NS(=O)(=O)c3ccc([N+](=O)[O-])cc3)n2)cc1	11	38*	5	2	21	4	45*
COc1cccc(NC(=O)Nc2nc(-c3ccc(OC)c(OC)c3)cs2)c1	2	36*	21	15	-1	3	14
O=S(=O)(c1cccs1)N1CN(Cc2ccco2)c2nc3ccccc3nc21	2	46*	3	5	-1	12	16
N#C/C(=N\Nc1cccc(C(F)(F)F)c1)C(=O)c1ccsc1	16	37*	7	11	13	-6	29*
COc1ccc(-c2csc(NC(=O)c3ccccc3NS(=O)(=O)c3ccc(F)c(F)c3)n2)cc1	20	50*	13	12	11	-48	39*
COc1ccc(C(=O)OCc2c(F)cccc2Cl)cc1S(=O)(=O)N1CCOCC1	3	20	0	1	-4	-10	.
COc1ccc(CCNC(=O)c2cc(-c3ccco3)nc3ccccc23)cc1	.	36*	.	.	.	.	15
O=C(COC(=O)CN1C(=O)C2CCCCC2C1=O)NNC(=O)c1ccc(Cl)cc1 (stereo not given)	0	1	-2	7	0	2	.
COc1cccc(=O)c2c(C)n(CC(=O)c3ccccc3)c(C)c12	8	38*	7	2	3	29	16
O=C1NC(=Nc2ccc(O)cc2)S/C1=C\C=C\c1ccco1	8	53*	10	1	6	22	14
CCOc1ccc(NCC(=O)N/N=C/C=C/c2ccccc2)cc1	3	7	5	1	0	-14	.
N#C/C(=N\Nc1cccc([N+](=O)[O-])c1)C(=O)c1ccc(Br)cc1	35*	60*	24	14	19	-20	61*
C[C@@H](NC(=O)c1nc[nH]c1C(=O)N[C@@H](CCCCNC(=O)OC(C)(C)C)C(=O)OC(C)(C)C)c1ccccc1	-1	35*	8	7	-3	-36	30*
Cc1nc2c(C(=O)NCc3ccccc3)c[nH]n2c(=O)c1Cl	8	13	-3	9	7	-2	.
CN(CC(=O)Nc1ccc(F)cc1)C(=O)COC(=O)CN1C(=O)NC2(CCCC2)C1=O	8	-1	-8	-1	-4	0	.
SMILES	PAFAH2 inh	pPAFAH inh	PAFAH1B3 FP inh	PAFAH1B2 inh	DAGLB inh	HTRA1 inhibitor	pPAFAH confirm
CCOc1ccc(N(CC)C(=O)COc2cc(=O)n(CC)c3ccccc23)cc1	-2	12	5	2	0	-5	.
C=CCN1C(=O)/C(=C/c2ccc(-c3ccc(F)cc3)o2)SC1=S	-2	4	-3	4	0	1	.
Cc1ccc(NC(=O)CC2NCCNC2=O)cc1Cl (stereo not given)	4	8	5	3	-2	-3	.
COc1cccc(CC(=O)NN2C(=O)NC3(CCCCC3)C2=O)c1	-6	0	16	3	5	-2	.
O=C(CN1CCCc2ccccc21)Nc1cc(S(=O)(=O)N2CCCC2)ccc1Cl	0	0	4	-3	-3	-11	.
CCc1ccc(N2CC(C(=O)N3CCN(c4ccc([N+](=O)[O-])cc4)CC3)CC2=O)cc1 (stereo not given)	.	.	.	.	-2	3	.
CCC(=O)c1ccc(OCC(=O)OCC(=O)Nc2c(C)n(C)n(-c3ccccc3)c2=O)cc1	-2	7	4	1	1	-1	.
COc1ccc(C2Nc3cccc4cccc(c34)N2)cc1Br	-8	11	16	8	-1	1	.
O=C(C[C@H]1C/C=C\CC[C@H](Cc2ccc(F)cc2)C(=O)O[C@H](c2ccccc2)CNC1=O)N[C@H](CO)Cc1ccccc1	6	55*	13	4	2	-7	-3
Cc1ccc(NC(=O)c2cc(C)n(-c3cccc(C)c3)c2C)cc1	-5	71*	5	0	-5	-54	77*
NC(=O)NC(=O)COC(=O)/C=C/c1cccc(Br)c1	1	-2	-2	1	-2	0	.
O=C1CC2(CCN(S(=O)(=O)c3ccccc3F)CC2)Oc2ccccc21	2	4	4	7	-2	-6	.
COc1ccc(OC)c(S(=O)(=O)N2CCCC(C(=O)NC3CC3)C2)c1 (stereo not given)	3	.	6	1	1	0	.
CCOc1cc(CNS(=O)(=O)c2ccc3c(c2)CC(=O)N3C)cc(OCC)c1OCC	2	4	0	-2	1	4	.
CC(=O)c1ccc(N2CCN(C(=O)c3ccc(Cn4c(=S)[nH]c5ccc(N6CCOCC6)cc5c4=O)cc3)CC2)cc1	13	49*	12	5	7	5	23
O=C(NCc1ccccn1)c1ccc(Cl)c(NC2=NC3CS(=O)(=O)CC3S2)c1 (stereo not given)	4	4	9	4	-3	-4	.
COP(=O)(OC)c1nc(-c2cccc3ccccc23)oc1NCCc1ccccc1	4	38*	8	3	-5	-41	31*
CN(C)C(=O)CCc1ccc2c3c([nH]c2c1)[C@]1(CCC2CCCC2)[C@@H](C(=O)N2CCOCC2)C[C@H](CC(=O)NC(C)(C)C)C(=O)N1CC3	1	11	4	4	0	10	.

High-throughput results as filed in PubChem BioAssay.
